Holding throughout (assay): DAPPL (digital affinity profiling via proximity ligation, sequencing); 10 mM Tris-HCl pH 7.5, 50 mM NaCl, 1 mM DTT, 4% glycerol, room temperature, 30 min; GST-TFs on glutathione beads, 16-mer random dsDNA library, 0.1% formaldehyde crosslink after washing; high values mean tight binding
Test [1] deals with T1, FLI1 (Homo sapiens, UniProt Q01543 1-452).
T1 sequence: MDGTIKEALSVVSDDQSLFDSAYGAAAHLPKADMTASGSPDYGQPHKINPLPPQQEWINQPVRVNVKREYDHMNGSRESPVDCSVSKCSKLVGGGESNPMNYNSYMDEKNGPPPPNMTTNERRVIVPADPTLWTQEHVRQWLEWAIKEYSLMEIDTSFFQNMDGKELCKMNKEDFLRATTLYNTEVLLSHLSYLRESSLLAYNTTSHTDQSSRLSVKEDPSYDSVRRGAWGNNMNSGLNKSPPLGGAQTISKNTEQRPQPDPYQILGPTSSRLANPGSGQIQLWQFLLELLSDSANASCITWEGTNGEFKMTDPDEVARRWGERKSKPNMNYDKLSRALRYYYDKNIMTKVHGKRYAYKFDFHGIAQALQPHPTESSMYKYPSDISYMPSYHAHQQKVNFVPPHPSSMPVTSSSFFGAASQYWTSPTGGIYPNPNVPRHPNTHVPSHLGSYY
The conditions noted are these: protein: recombinant; tags: N-terminal GST; dsDNA, one strand shown. The essentials: (§1)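 Beads coated with glutathione captured GST-fused human transcription factors that had been expressed in yeast, and the factors were then given DNA barcodes and pooled with a tag-only sample. The pools were incubated with 200 nmole of a random double-stranded 16-mer DNA library in Tris/NaCl/DTT/glycerol buffer for 30 min at room temperature, washed, crosslinked with 0.1% formaldehyde and proximity-ligated with BsaI/T4 ligase at 37 °C for 1 h. PCR amplification and Illumina NextSeq500 sequencing came last. Binding signal is each hexamer's read frequency for a factor divided by its frequency for the tag-only sample.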

Test [2] addresses T2, ELK1 (Homo sapiens, UniProt P19419 1-428).
T2 sequence: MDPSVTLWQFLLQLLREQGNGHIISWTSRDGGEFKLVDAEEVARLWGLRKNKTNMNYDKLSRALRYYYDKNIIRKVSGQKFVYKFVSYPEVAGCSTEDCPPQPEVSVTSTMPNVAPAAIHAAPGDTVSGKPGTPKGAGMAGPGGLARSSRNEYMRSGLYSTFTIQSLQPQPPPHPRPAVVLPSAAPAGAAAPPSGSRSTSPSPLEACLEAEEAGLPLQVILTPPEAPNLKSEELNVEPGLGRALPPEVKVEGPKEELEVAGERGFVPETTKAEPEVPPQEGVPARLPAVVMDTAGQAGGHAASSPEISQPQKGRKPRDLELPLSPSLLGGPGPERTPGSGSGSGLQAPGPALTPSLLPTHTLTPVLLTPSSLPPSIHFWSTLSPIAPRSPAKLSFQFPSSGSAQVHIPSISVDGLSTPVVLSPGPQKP
The conditions noted are these: protein: recombinant; tags: N-terminal GST; dsDNA, one strand shown. The essentials: as §1

Test [3] concerns the target T3, GABPA (Homo sapiens, UniProt Q06546 1-454).
T3 sequence: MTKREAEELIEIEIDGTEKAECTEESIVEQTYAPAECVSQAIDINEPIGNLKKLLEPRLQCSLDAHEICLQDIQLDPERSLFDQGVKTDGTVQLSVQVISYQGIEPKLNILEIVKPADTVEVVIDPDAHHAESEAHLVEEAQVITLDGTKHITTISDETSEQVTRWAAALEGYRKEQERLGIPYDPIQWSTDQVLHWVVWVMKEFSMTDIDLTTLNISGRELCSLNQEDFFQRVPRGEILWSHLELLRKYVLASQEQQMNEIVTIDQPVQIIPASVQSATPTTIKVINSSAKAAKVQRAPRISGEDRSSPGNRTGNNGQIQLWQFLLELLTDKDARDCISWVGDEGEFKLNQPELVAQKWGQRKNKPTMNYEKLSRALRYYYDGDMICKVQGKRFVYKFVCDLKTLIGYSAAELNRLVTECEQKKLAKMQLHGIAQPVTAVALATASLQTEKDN
The conditions noted are these: protein: recombinant; tags: N-terminal GST; dsDNA, one strand shown. Summed up: as §1

The target of test [4] is T4, ERG (Homo sapiens, UniProt P11308 1-479).
T4 sequence: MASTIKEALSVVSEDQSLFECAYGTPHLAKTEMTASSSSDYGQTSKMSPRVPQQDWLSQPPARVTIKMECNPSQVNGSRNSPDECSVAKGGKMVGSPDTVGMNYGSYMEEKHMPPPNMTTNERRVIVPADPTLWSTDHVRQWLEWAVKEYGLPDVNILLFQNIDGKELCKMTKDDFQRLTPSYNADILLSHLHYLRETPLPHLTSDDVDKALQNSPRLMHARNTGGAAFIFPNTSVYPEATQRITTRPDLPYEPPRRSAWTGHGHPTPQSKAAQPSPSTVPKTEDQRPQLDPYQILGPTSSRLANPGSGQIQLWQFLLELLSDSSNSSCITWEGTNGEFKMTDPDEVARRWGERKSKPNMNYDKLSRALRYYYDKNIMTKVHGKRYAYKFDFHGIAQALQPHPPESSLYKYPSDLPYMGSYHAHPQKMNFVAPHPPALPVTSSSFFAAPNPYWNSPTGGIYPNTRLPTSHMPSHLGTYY
The conditions noted are these: protein: recombinant; tags: N-terminal GST; dsDNA, one strand shown. The essentials: as §1

The target of test [5] is ELF1 (Homo sapiens, UniProt P32519 1-619). The conditions noted are these: protein: recombinant; tags: N-terminal GST; dsDNA, one strand shown. Summed up:
as §1

The target of test [6] is T5, EHF (Homo sapiens, UniProt Q9NZC4 1-300).
T5 sequence: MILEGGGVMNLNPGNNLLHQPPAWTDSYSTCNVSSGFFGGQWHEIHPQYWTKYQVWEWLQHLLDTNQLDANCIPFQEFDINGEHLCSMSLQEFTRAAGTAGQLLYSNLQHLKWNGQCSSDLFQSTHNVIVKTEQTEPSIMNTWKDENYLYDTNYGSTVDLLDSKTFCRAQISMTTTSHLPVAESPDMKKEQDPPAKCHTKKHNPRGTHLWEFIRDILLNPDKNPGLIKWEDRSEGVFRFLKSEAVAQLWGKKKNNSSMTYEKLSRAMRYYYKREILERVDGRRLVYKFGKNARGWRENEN
The conditions noted are these: protein: recombinant; tags: N-terminal GST; dsDNA, one strand shown. The essentials: as §1

The target in test [7] is SPI1 (Homo sapiens, UniProt P17947 1-270). The conditions noted are these: protein: recombinant; tags: N-terminal GST; dsDNA, one strand shown. The essentials: as §1
The target in test [8] is SPIB (Homo sapiens, UniProt Q01892 1-262). The conditions noted are these: protein: recombinant; tags: N-terminal GST; dsDNA, one strand shown. Summed up: as §1
Sequence of SPIB (Q01892 whole entry): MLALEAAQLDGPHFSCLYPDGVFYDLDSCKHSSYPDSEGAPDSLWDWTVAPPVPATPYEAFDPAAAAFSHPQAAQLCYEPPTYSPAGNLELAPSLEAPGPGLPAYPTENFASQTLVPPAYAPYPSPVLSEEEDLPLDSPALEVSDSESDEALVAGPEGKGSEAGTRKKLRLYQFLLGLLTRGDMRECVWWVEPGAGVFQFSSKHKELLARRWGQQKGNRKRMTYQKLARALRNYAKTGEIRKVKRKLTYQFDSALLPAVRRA
The target of test [9] is T6, ELK3 (Homo sapiens, UniProt P41970 1-407).
T6 sequence: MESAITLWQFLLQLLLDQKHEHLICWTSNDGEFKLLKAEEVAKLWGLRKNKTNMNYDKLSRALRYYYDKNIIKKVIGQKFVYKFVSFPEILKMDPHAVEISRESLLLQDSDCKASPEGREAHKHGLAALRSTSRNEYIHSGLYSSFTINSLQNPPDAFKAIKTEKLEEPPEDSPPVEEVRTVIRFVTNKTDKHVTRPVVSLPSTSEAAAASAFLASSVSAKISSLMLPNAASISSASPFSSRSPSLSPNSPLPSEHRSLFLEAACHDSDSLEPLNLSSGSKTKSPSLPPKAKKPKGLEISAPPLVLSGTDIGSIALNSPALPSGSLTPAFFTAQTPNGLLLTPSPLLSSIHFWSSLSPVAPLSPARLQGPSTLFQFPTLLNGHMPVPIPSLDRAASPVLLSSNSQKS
The conditions noted are these: protein: recombinant; tags: N-terminal GST; dsDNA, one strand shown. Summed up: as §1

The target in test [10] is T7, FEV (Homo sapiens, UniProt Q99581 1-238).
T7 sequence: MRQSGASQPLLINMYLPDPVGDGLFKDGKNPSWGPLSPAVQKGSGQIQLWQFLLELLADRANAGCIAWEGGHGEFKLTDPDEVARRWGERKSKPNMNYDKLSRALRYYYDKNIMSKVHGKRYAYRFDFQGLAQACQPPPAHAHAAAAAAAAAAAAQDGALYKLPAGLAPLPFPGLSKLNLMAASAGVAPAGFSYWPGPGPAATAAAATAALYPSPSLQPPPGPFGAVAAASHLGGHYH
The conditions noted are these: protein: recombinant; tags: N-terminal GST; dsDNA, one strand shown. The essentials:
as §1

For test [11], the target named is ETV5 (Homo sapiens, UniProt P41161 1-510). The conditions noted are these: protein: recombinant; tags: N-terminal GST; dsDNA, one strand shown. The essentials:
as §1

For test [12], the target named is HSF1 (Homo sapiens, UniProt Q00613 1-529). The conditions noted are these: protein: recombinant; tags: N-terminal GST; chain copies: 3; dsDNA, one strand shown. The essentials: as §1
Sequence of HSF1 (Q00613 whole entry): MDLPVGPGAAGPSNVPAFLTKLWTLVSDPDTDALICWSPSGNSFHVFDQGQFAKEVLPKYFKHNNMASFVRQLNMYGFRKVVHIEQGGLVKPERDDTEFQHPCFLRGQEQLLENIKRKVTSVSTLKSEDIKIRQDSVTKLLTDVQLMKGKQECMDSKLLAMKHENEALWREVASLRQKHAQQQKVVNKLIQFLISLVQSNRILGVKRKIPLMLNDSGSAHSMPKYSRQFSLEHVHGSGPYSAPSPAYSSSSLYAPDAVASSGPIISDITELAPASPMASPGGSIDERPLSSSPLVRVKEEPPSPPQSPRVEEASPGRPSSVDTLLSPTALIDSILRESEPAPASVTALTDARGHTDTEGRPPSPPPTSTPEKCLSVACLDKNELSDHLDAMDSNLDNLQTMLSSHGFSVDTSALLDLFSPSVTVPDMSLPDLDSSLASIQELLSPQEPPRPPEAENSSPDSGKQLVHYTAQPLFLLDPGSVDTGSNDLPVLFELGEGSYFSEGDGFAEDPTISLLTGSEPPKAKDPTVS
Test [13] addresses T8, SPIC (Homo sapiens, UniProt Q8N5J4 1-248).
T8 sequence: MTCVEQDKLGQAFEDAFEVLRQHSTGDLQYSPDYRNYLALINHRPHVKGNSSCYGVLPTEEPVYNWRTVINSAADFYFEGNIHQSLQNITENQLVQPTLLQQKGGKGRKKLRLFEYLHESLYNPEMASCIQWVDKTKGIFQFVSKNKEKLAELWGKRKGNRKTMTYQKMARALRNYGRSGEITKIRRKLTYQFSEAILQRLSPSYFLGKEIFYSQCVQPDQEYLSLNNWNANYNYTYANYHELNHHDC
The conditions noted are these: protein: recombinant; tags: N-terminal GST; dsDNA, one strand shown. The essentials: as §1

The target in test [14] is ELF4 (Homo sapiens, UniProt Q99607 1-663). The conditions noted are these: protein: recombinant; tags: N-terminal GST; dsDNA, one strand shown. The essentials:
as §1

The target in test [15] is T9, ELK4 (Homo sapiens, UniProt P28324-2 1-405).
T9 sequence: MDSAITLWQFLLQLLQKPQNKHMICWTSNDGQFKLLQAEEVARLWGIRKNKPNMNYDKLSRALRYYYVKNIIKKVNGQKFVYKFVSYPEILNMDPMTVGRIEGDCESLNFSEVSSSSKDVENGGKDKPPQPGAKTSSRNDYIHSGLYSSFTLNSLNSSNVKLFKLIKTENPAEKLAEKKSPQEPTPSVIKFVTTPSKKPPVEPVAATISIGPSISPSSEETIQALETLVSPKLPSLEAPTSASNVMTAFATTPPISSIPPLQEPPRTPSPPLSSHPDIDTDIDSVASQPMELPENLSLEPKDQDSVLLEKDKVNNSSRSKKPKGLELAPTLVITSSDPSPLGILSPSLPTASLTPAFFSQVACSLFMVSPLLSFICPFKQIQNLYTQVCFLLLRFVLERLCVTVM
The conditions noted are these: protein: recombinant; tags: N-terminal GST; dsDNA, one strand shown. Summed up:
as §1

The target in test [16] is CRX (Homo sapiens, UniProt O43186 1-299). The conditions noted are these: protein: recombinant; tags: N-terminal GST; dsDNA, one strand shown. Summed up: as §1
Sequence of CRX (O43186 whole entry): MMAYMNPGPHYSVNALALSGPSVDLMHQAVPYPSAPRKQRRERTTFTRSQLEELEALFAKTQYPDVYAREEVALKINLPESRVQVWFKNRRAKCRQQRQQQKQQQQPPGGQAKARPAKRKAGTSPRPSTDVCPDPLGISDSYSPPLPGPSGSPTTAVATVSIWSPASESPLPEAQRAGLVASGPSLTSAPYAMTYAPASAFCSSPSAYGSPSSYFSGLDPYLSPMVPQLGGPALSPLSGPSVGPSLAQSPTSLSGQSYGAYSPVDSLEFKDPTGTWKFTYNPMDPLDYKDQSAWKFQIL
Test [17] concerns the target ETV1 (Homo sapiens, UniProt P50549 1-477). The conditions noted are these: protein: recombinant; tags: N-terminal GST; dsDNA, one strand shown. Summed up:
as §1

Sequence of ETV5 (P41161 whole entry): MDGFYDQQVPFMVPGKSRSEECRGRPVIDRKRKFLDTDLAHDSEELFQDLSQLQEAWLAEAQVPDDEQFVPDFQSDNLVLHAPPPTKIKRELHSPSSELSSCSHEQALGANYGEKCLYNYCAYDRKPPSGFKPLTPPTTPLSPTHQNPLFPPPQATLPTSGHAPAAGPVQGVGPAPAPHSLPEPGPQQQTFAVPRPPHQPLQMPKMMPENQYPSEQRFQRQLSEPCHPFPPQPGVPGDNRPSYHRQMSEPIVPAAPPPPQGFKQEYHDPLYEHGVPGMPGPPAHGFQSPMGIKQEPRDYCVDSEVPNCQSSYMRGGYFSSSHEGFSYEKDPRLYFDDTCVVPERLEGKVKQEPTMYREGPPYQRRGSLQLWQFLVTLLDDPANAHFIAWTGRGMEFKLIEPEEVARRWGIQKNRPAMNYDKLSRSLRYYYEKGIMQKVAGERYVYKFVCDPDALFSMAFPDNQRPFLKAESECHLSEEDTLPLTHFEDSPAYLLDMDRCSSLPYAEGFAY
Sequence of ELF1 (P32519 whole entry): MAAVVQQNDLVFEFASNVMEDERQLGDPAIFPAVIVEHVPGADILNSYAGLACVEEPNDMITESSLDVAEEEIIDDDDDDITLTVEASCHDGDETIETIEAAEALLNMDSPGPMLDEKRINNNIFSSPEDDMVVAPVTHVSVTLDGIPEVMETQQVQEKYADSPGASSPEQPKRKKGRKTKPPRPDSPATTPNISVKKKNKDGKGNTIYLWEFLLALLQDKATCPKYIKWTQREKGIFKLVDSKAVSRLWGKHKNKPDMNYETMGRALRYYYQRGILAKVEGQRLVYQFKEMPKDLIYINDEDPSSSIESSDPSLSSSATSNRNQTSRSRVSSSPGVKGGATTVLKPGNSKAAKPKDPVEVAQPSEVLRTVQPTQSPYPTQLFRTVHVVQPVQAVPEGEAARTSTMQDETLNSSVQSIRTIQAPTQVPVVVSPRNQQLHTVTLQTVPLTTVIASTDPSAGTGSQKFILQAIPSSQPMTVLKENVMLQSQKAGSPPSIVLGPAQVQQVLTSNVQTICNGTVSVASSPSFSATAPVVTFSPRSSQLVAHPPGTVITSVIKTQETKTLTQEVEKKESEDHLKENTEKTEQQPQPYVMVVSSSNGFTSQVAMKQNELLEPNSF
Sequence of ELF4 (Q99607 whole entry): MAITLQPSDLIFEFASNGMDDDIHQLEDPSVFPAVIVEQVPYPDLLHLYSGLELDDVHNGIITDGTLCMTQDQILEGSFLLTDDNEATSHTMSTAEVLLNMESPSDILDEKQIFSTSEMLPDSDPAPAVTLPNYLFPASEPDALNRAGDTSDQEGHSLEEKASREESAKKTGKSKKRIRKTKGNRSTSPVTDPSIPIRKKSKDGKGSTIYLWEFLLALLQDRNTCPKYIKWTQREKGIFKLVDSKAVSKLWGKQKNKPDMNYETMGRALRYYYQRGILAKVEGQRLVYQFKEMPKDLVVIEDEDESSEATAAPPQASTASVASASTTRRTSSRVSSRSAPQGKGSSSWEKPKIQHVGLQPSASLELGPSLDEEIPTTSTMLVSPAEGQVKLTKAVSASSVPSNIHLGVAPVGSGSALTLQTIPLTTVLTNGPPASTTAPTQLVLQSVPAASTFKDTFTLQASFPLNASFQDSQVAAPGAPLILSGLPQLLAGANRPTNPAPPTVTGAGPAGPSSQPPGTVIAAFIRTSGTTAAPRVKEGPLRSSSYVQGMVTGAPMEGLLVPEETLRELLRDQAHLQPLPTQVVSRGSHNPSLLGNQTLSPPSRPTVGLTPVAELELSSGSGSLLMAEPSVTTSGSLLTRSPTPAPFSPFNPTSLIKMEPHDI
Sequence of ETV1 (P50549 whole entry): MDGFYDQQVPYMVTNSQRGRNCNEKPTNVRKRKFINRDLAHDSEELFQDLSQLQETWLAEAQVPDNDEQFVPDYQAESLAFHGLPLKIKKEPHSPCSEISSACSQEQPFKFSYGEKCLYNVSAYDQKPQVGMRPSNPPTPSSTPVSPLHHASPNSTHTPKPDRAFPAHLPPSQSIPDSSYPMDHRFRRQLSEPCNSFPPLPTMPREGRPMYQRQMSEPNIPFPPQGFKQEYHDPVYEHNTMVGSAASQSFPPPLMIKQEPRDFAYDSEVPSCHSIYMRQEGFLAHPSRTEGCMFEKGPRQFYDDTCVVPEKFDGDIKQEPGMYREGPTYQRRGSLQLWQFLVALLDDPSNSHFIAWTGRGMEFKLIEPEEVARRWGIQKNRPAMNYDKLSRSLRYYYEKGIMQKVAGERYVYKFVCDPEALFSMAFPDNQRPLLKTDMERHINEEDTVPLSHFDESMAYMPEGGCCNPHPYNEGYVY

For TAGAAA, the binding signal was 1.1 fold enrichment (6-mer frequency, TF over GST control) in [1]; 1.03 fold enrichment (6-mer frequency, TF over GST control) in test [2]; 1.02 fold enrichment (6-mer frequency, TF over GST control) in [3]; 1.04 fold enrichment (6-mer frequency, TF over GST control) in test [4]; 1.09 fold enrichment (6-mer frequency, TF over GST control) in [5]; 1.07 fold enrichment (6-mer frequency, TF over GST control) in test [6]. Also, the binding signal in test [7] was 1.11 fold enrichment (6-mer frequency, TF over GST control); in [8], 1.11 fold enrichment (6-mer frequency, TF over GST control); in test [9] it was 1.09 fold enrichment (6-mer frequency, TF over GST control); in test [10], 1.04 fold enrichment (6-mer frequency, TF over GST control); in test [11], 1.03 fold enrichment (6-mer frequency, TF over GST control); in test [12], 3.06 fold enrichment (6-mer frequency, TF over GST control). In addition, the binding signal in test [13] was 1.12 fold enrichment (6-mer frequency, TF over GST control); in test [14], 1.1 fold enrichment (6-mer frequency, TF over GST control); in test [15], 1.13 fold enrichment (6-mer frequency, TF over GST control); in test [16], 1.58 fold enrichment (6-mer frequency, TF over GST control); in test [17], 1.13 fold enrichment (6-mer frequency, TF over GST control).

Values taken from paper PMC7862700, “An all-to-all approach to the identification of sequence-specific readers for epigenetic DNA modifications on cytosine”.
